Screens (PubChem BioAssay)
Compounds with a hit are over-represented: about 19% of the library has one in this group of screens.
HT1080-NT tox = qHTS for induction of synthetic lethality in tumor cells producing 2HG: qHTS for the HT-1080-NT fibrosarcoma cell line. HT-1080-NT fibrosarcoma viability, CellTiter-Glo ATP luminescence, 48 h. Potency, µM (highest dose often 46.1 µM), for the others: top-dose activity, negative = less viability, actives largely listed as cytotoxic. actives 1.6% (n = 360,000). AID 686970, 2013;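 further: NT is the 2HG producing partner of a matched IDH1 knockdown line; potency means the concentration at half of the fitted maximal effect; 0% = DMSO-treated cells and -100% = media-only wells without cells; nearly all actives have a fitted effect of over 55% in size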
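A 48-hour cytotoxicity screen used HT-1080-NT cells plated 2 hours before compound delivery. ATP-based CellTiter-Glo luminescence measured viability, normalized to DMSO and no-cell controls.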
DT40 TDP1 no CPT = qHTS for Inhibitors of human tyrosyl-DNA phosphodiesterase 1 (TDP1): qHTS in cells in absence of CPT. DT40 Tdp1-/- hTDP1 cells, no CPT, ATP luminescence, 48 h. Potency, µM (highest dose often 46.2 µM), for the others: at the highest dose activity change, negative = growth inhibition, actives largely listed as inhibitors. actives 15% (n = 420,000). AID 686978, 2013; further: potency means the concentration at half of the fitted maximal effect; nearly all actives have a fitted effect of over 55% in size
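Luminescent ATP content (CellTiter-Glo) served as the growth readout. Knockout chicken DT40 cells expressing human TDP1 were exposed to compounds without camptothecin for a minimum 48 hr at 37 °C.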
IL-1B inflam inh = qHTS for Inhibitors of Inflammasome Signaling: IL-1-beta AlphaLISA Primary Screen; THP-1 LPS/ATP IL-1B secretion, AlphaLISA, 16 h; stronger effect = lower value; activity change, % at 57.5 µM; actives 4.7% (n = 360,000); AID 743279, 2014; in the data active means activity change below about -50%; inconclusive means mostly about -30% to -49%
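Secreted IL-1B measured by AlphaLISA bead assay after 16 h compound exposure of THP-1 cells; compounds (final up to 57.5 uM) added 1 h before LPS (250 ng/mL) and ATP (1.25 mM) stimulation; lower signal means less secretion.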
uPA surface inh = qHTS for Inhibitors of Cell Surface uPA Generation; Potency, µM (highest dose often 38.3 µM), inactives show top-dose activity change, negative = inhibition, hits mostly inhibitors; cell surface uPA generation assay, qHTS; actives 0.31% (n = 330,000); active means well fitted inhibition curve with a large enough effect; inconclusive means small, poorly fitted or top-dose-only effect; inactive means no such curve, though single readings can be large or run the other way; tested in mouse RAW 264.7 cells; further: potency means the concentration at half of the fitted maximal effect; nearly all actives have a fitted effect of over 55% in size
TDP1 cell CPT = qHTS for Inhibitors of human tyrosyl-DNA phosphodiesterase 1 (TDP1): qHTS in cells in presence of CPT; chicken DT40 Tdp1-/-;hTDP1 cells + 20 nM CPT, ATP luminescence, 48 h; Potency, µM (top dose mostly 46.2 µM), for the others: at the top dose activity change, negative = growth inhibition, hits mostly inhibitors; actives 12% (n = 420,000); AID 686979, 2013; further: potency means the concentration at half of the fitted maximal effect; nearly all actives have a fitted effect of over 55% in size
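Chicken DT40 Tdp1-/- cells complemented with human TDP1, 400 cells/well, exposed to compounds plus 20 nM camptothecin for at least 48 h at 37 C; viability read as ATP content by CellTiter-Glo luminescence.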
HT1080 IDH1KD tx = qHTS for induction of synthetic lethality in tumor cells producing 2HG: qHTS for the HT-1080-IDH1KD cell line; HT-1080 IDH1 knockdown viability, ATP luminescence, 48 h; Potency, µM (titrated, usually from 46.1 µM), without a hit: top-dose activity, negative = toxicity, most hits filed as cytotoxic; actives 2% (n = 360,000); AID 686971, 2013;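 further: potency means the concentration at half of the fitted maximal effect; 0% = DMSO wells and -100% = cell-free medium wells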
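Viability of IDH1-knockdown HT-1080 fibrosarcoma cells was assessed by CellTiter-Glo after 48 h at 37 °C with titrated compound; concentration-effect curves were classified by fit quality and response size.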
Starred values were filed as active, the others as inactive; i = inactive; ? = inconclusive; / = no result shown; [ ] = another dose, or the depositor's remark. Unless noted, the call rests on the fitted dose curve; in most records, active means well fitted curve in the direction sought with a large enough effect; inconclusive means small, poorly fitted or top-dose-only effect, or another doubt; inactive means no such curve, though single readings can be large; an effect the other way counts as inactive or inconclusive. Unless noted, on the % scale 0 is the no-effect control and ±100 the full control effect.

SMILES | HT1080-NT tox | DT40 TDP1 no CPT | IL-1B inflam inh | uPA surface inh | TDP1 cell CPT | HT1080 IDH1KD tx
COc1ccc(-n2c(/C=C/c3cccc4ccccc34)nc3ccccc3c2=O)cc1Cl | / | 20.6µM* | / | / | 20.6µM* | /
Cc1ccc2nc(N(CCN(C)C)C(=O)C3CCN(S(=O)(=O)c4cccs4)CC3)sc2c1 | -12.8% | -11.5% | -4.3 | / | -17.6% | -4.4%
O=C(CSc1nncs1)Nc1ccc(N2CCCCC2)cc1 | 6.2% | 16.4µM* | 3.9 | -3.2% | ? | -6.1%
Cc1cc(C)cc(NC(=S)NCCSc2ccc(Cl)cc2)c1 | ? | 20.6µM* | -202.0* | 1.6% | ? | ?
CCC(=O)N1CCN(c2nc3ccccc3s2)CC1 | -8.6% | ? | -4.2 | -11.6% | -19.9% | -10.3%
S=c1[nH]c(-c2ccccc2)cn1/N=C/c1ccc(Br)cc1 | 2.1% | 4.61µM* | -18.9 | -0.8% | 3.66µM* | 0.8%
CC(C)Cn1c(-c2ccccc2)nc(=S)c2c1CCCC2 | 11.6% | ? | 9.5 | 2.2% | ? | 15.5%
O=C(O)CCC(=O)C(=O)O (tested in a mixture with another compound) | / | 15.2% | / | / | 10.8% | /
CC(C)CNC(=O)c1cccc(NC(=O)c2ccc3c(c2)C(=O)N(C)C3=O)c1 | -2.0% | -15.5% | -12.8 | 24.2% | -9.5% | -1.4%
CCO[C@H]1OC(C(N)=O)=C[C@@H](c2csc3ccccc23)[C@@H]1CCCO | 3.8% | 1.9% | 25.2 | 20.3% | -2.0% | 1.1%
CCOc1ccc(S(=O)(=O)NCCC(=O)N2CCN(C(C)=O)CC2)cc1 | -2.0% | ? | -1.8 | / | -7.1% | -3.3%
COc1ccc(OC)c(NC(=O)N2CCC(CN3CCCCC3)CC2)c1 | / | -11.1% | / | / | 1.9% | /
CC(=O)C1=C(c2ccc(Cl)c(Cl)c2)N(C(C)=O)n2c(C)nnc2S1 | / | 4.11µM* | / | / | 2.91µM* | /
O=C1CCCN1CCCN=c1c([N+](=O)[O-])nn(-c2ccc(Cl)cc2)n1O | 2.3% | 6.51µM* | -22.6 | -15.9% | 3.26µM* | -2.3%
Cc1ccc(C)c(S(=O)(=O)n2nc(C)c(S(=O)(=O)N3CCCCCC3)c2C)c1 | / | 6.1% | / | / | -2.4% | /
Cc1ccc(/C=C/C(=O)c2ccccc2O)cc1 | ? | ? | -102.2* | 3.1% | ? | ?
Cc1ccc(NS(=O)(=O)c2ccc3c(c2)n(C)c(=O)n3C)cc1 | -0.5% | -20.6% | -12.2 | -8.4% | ? | 1.7%
COC(=O)[C@]1(Cc2ccccc2)N[C@H](c2ccc(-c3cccc(Cl)c3)cc2)[C@@H]2C(=O)N(C)C(=O)[C@@H]21 | ? | ? | ? | ? | 16.4µM* | -0.1%
CCC(=O)Nc1cccc(-c2nc3ccccc3o2)c1 | -1.5% | -12.5% | 0.0 | -2.1% | -14.0% | -9.6%
COc1ccc2c(c1)c1c(c(=O)n(-c3ccccc3C)c(=O)n1Cc1c(F)cccc1Cl)n2C | / | -25.9% | / | / | -8.2% | /
CC(C)Oc1ccc(CNS(=O)(=O)c2cnc(N)nc2)cc1 | / | -2.4% | / | / | -11.0% | /
O=C(CN1C(=O)CSc2ccc(S(=O)(=O)N3CCOCC3)cc21)NCCCN1CCCCC1 | 5.0% | 12.7% | 11.7 | -8.1% | 5.3% | 7.3%
COc1ccc(N(CC(=O)N2CCN(c3ccc(Cl)cc3)CC2)S(=O)(=O)c2c(C)noc2C)cc1 | -14.9% | ? | ? | ? | ? | -11.0%
OC(c1ccc(F)cc1)c1nc(-c2cccs2)cs1 (configuration not stated) | 11.3% | ? | -4.3 | / | -28.5% | 4.1%
CCOC(=O)C1CCN(C(=O)c2ccc3nc(-c4ccc(OC)cc4)c(-c4ccc(OC)cc4)nc3c2)CC1 | -19.0% | ? | 5.4 | 6.6% | ? | -21.7%
SMILES | HT1080-NT tox | DT40 TDP1 no CPT | IL-1B inflam inh | uPA surface inh | TDP1 cell CPT | HT1080 IDH1KD tx
Cc1cccc(C)c1OCCNC(=O)OCc1ccccc1 | 0.7% | ? | 3.1 | -8.5% | ? | -4.0%
O=C([C@@H]1C[C@@H](Sc2nc3ccccc3[nH]2)CN1Cc1c(F)cccc1F)N1CCOCC1 | / | -17.4% | / | / | -13.0% | /
Cc1sc2nc(C3CC3)nc(N3CCN(S(=O)(=O)c4ccc(F)cc4)CC3)c2c1C | 5.1% | 11.2µM* | -21.8 | 3.7% | ? | ?
O=C(N/N=C/c1cccc(F)c1)c1c(O)c2ccccc2[nH]c1=O | -8.5% | 2.31µM* | 17.9 | 11.1% | 2.31µM* | -9.3%
Cc1ccc(CSCc2ccc(C(=O)NCCCN3CCOCC3)o2)cc1 | -3.5% | 6.51µM* | 11.5 | -1.9% | ? | -3.0%
COc1ccc(NC(=O)CC2C(=O)N(c3ccc(F)cc3)C(=O)N2Cc2ccc3c(c2)OCO3)cc1 (configuration not stated) | / | ? | / | / | -18.2% | /
COc1ccc(N/C(C)=C/C(=S)Nc2ccccc2)cc1 | -3.1% | ? | 25.2 | -2.2% | 10.3µM* | -8.2%
Cc1c(C(=O)Nc2ccc(Oc3ccccc3)cc2)sc2nc3n(c(=O)c12)CCC3 | -20.7% | 18.4µM* | -14.4 | -18.0% | ? | -27.0%
CCC(=O)Nc1cccc(NC(=S)NC(=O)c2ccc(Cl)cc2)c1 | -8.2% | 14.6µM* | 11.4 | -2.8% | 18.4µM* | -2.6%
CN1CCN(c2ccc(S(=O)(=O)N3CCCCC3)cc2NC(=O)c2cccc([N+](=O)[O-])c2)CC1 | -4.1% | -21.4% | -3.8 | ? | -23.5% | -5.3%
COC(=O)c1ccc(Oc2cc(C)nc(SC)n2)cc1 | ? | 2.91µM* | 0.0 | -14.2% | 4.11µM* | 5.8µM*
COc1ccc(C(=O)/C=C/c2ccccc2)c(OC)c1 | -25.2% | 11.6µM* | -110.6* | ? | -104.4% | ?
C[n+]1c2n(c3ccccc31)N=C(c1ccccc1)CS2 | ? | 2.31µM* | ? | -11.1% | 2.31µM* | ?
CCOc1ccc(C(=O)CC(NCc2cccs2)C(=O)O)cc1 (configuration not stated) | -21.1% | 16.4µM* | -15.1 | -13.1% | 8.2µM* | ?
CCOc1ccc(C(=O)c2cn(Cc3ccc(OC)cc3)c3cc(OC)c(OC)cc3c2=O)cc1 | / | 18.4µM* | / | / | ? | /
CC(OC(=O)/C=C/c1cccs1)C(=O)Nc1ccc(C(N)=O)cc1 (configuration not stated) | -0.1% | ? | 82.9 | ? | ? | -5.9%
COC(=O)C(C)Oc1ccc(Oc2nc(Cl)ccc2Cl)cc1 (configuration not stated) | 13.5% | 11.4% | -1.3 | -4.3% | -2.9% | 3.0%
